Screening data from PubChem BioAssay.
Pf Dd2 inh = Plasmodium falciparum Dd2 growth inhibition; P. falciparum Dd2 growth, SYBR Green, 72 h; AID 1347417; Potency, µM (series often up to 28.9 µM), for the others: at the highest dose activity, negative = inhibition, usual class: inhibitors; hit rate 4.3% among 120,000; active = well fitted inhibition curve with a large enough effect;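 note: plate controls were DMSO vehicle for no effect and reference drug for full effect; nearly all actives have a fitted effect of over 65% in size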
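Infected erythrocytes (Dd2, 0.3% parasitemia, 2.5% hematocrit final) are added to compound in RPMI-1640/Albumax II medium, grown 72 h at 37C in low oxygen, then lysed with saponin/Triton-X containing SYBR Green and read by fluorescence.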
An asterisk follows results filed as active; i = inactive; [ ] = another dose, or the depositor's remark. The full list was thinned out, with hits kept by preference. Potency is the fitted concentration of half-maximal effect.

SMILES | Pf Dd2 inh
CCc1ccccc1N1CC(c2nc3ccccc3n2CCCCOc2ccccc2OC)CC1=O (centres undefined) | -11%
O=C(C1CCCC1)N1CCC2(CC1)CC(N(C(=O)c1ccccc1)C1CC1)CCO2 (centres undefined) | i
CS(=O)(=O)CCN1C[C@@H](C(=O)O)[C@H](c2cccnc2)C1 | -6%
COc1ccc(-c2cn3c(n2)sc2cc(C(=O)Nc4cccc(SC)c4)ccc23)cc1 | i
CCOc1ccc(NC(=O)C(CC)n2c(=O)c(-c3ccccc3NC(C)=O)nc3ccccc32)cc1 (centres undefined) | -8%
COc1ccc(CN2CCN(CC(N)=O)CC2CCO)c(F)c1 (centres undefined) | -3%
CC(=O)Nc1ccc(C2(C(=O)N(C)Cc3ccccc3)CCCCC2)cc1 | i
CC(C)NC(=O)c1ccc(-n2c(-c3ccccc3)cc3c2CCCCC3)cc1 | -20%
CCN1c2cc(C(=O)N3CCN(c4ccccn4)CC3)ccc2C(=O)N2CCCCC21 (centres undefined) | i
O=C(NC1CCN(c2cc(-c3ccc(F)cc3)[nH]n2)CC1)c1cnccn1 | i
O=C(c1cccnc1)N1CCC2(CC1)CC(N(C(=O)c1ccccc1)C1CC1)CCO2 (centres undefined) | i
COCCOC1CN(C2CCN(Cc3ccc(C)o3)CC2)C12CCCCC2 (centres undefined) | 5µM*
COc1cccc([S+](=O)([O-])N2CCCC3(CC(c4ccccn4)=NO3)C2)c1 (centres undefined) | -4%
COc1ccc(CNC(=O)Cn2c(-c3ccc(F)cc3)nc(C)c(CCO)c2=O)cc1 | -13%
COc1cccc(CNC(=O)Cn2c(-c3ccc(F)cc3)nc(C)cc2=O)c1 | i
O=C(CC1CCCC1)N1CCC(Cc2nc(-c3ccc(F)cc3)no2)CC1 | 8%
O=S1(=O)CCC(S(=O)(=O)Nc2ccc(F)cc2)C1 (centres undefined) | -4%
Cc1cccc(NC(=O)c2c(NC(=O)C(F)(F)F)sc3c2CCCCC3)c1 | 4.5µM*
O=C(c1ccncc1)N1CCC2(CC1)CC(N1CCCC1)CCO2 (centres undefined) | 38%
Cc1noc(-c2ccn3c(CNC(=O)Cc4ccccc4Cl)nnc3c2)n1 | -8%
CCC1(CO)CCCN(CCCOc2ccc(C(N)=O)cc2)C1 (centres undefined) | -7%
CC1CCCN(c2c(S(=O)(=O)c3ccccc3)cnc3ccc(Cl)cc23)C1 (centres undefined) | -13%
O=C(O)c1cccc(C2CCCN(C(=O)CCCn3ccnc3)C2)c1 (centres undefined) | -22%
Cc1cccc(OCC(=O)N2CCC[C@H]2c2nc(-c3ccc(F)cc3)no2)c1 | 52%
COC(=O)c1ccc2nc(CO[C@H]3CN(Cc4ccc(C(F)(F)F)cc4)C[C@H]3F)[nH]c2c1 | -9%
SMILES | Pf Dd2 inh
Clc1ccc(-c2cnc([C@@H]3COCCN3CC3CC3)[nH]2)s1 | i
COc1ccccc1CN1COc2ccc3c(C)cc(=O)oc3c2C1 | 7.1µM*
CN1CCN(CCC(=O)Nc2ccc(Cl)cc2)CC1 | i
Cc1cc(C)cc(Nc2nc3c(S(=O)(=O)c4cccc(Cl)c4)nnn3c3ccsc23)c1 | -11%
COc1ccc(C(=O)N2CCC3(CC2)NCCc2c3[nH]c3ccc(OC)cc23)c(OC)c1 | i
CCOc1ccc(C(=O)N2CCC(Cc3nc(-c4ccc(F)cc4)no3)CC2)cc1OCC | 5µM*
CCc1nc2c(c(-c3ccc(Cl)cc3)n1)CCN(C(=O)c1ccc(OC)cc1)CC2 | i
CCSc1ncc(-c2c(-c3ccccc3)ncn2CC[C@@H](C)CO)cn1 | -26%
COc1ccc(-c2nc3cc(C)ccc3cc2CN2CCN(C)C(CCO)C2)cc1 (centres undefined) | 10µM*
O=C(c1ccccc1)N1CCC2(CC1)CC(N(Cc1ccccc1)C1CC1)CCO2 (centres undefined) | i
Cc1ccc(-c2nnc(Nc3ccccc3)c3ccccc23)cc1S(=O)(=O)N1CCN(C)CC1 | -11%
Cc1ccc(Cn2ccn(Cc3cccc(C(F)(F)F)c3)c(=O)c2=O)cc1 | i
COc1ccc(Cl)cc1-c1ccc2c(c1)C(=O)N1C[C@H](O)C[C@H]1C(=O)N2 | -5%[44.1 µM]
COc1cccc(-c2ccc3c(N)c(C(=O)Nc4cc(F)ccc4F)sc3n2)c1 | 43%[5.79 µM]
COc1ccc(-c2noc(-c3cccn3CC(=O)Nc3ccc(C)c(C)c3)n2)cc1F | i
Cc1ccc(Cn2c3ccccc3c3cnn(CC(=O)Nc4cc(Cl)ccc4C)c(=O)c32)cc1 | 12%
COc1cccc(C(=O)N2C3CCCC2CC(=O)C3)c1 | -13%[44.1 µM]
CC(=O)NCCCC(=O)N1Cc2ccccc2OC2(CCN([S+](C)(=O)[O-])CC2)C1 | 12%
CN(C(=O)Cn1c2c(c(=O)n1Cc1ccccc1)CCN(Cc1ccccc1)C2)c1ccccc1 | i
Cc1noc(C)c1CC(=O)N1CCC2(CC1)CN([S+](C)(=O)[O-])Cc1ccccc1O2 | -6%
CCN(CC)S(=O)(=O)c1ccc(NC(=O)c2c(C)oc3ncnc(N4CCCCC4)c23)cc1 | 32%
N#Cc1cccc(CN2CCN(c3nccc(Cl)n3)C(=O)C2)c1 | -22%[44.1 µM]
Cc1ccc(CNC(=O)N2CCC(Oc3ncccc3C(=O)N3CCOCC3)C2)cc1 (centres undefined) | 26%
CC(=O)N1CCC(C(=O)N2CCC3(CC2)NC(=O)N(c2ccccc2)N3)CC1 | 20%
CCCC(O)c1nc2ccccc2n1CCCOc1ccc(Cl)cc1 (centres undefined) | 5µM*
SMILES | Pf Dd2 inh
O=C(NCC1CC1)c1cccc(OC2CN(Cc3ccc(OC(F)(F)F)cc3)C2)c1 | 8.9µM*
CCC(C)NC(=O)CSc1nc2n[nH]c(C)c2c(=N)n1-c1ccc(C)c(Cl)c1 (centres undefined) | -6%
COc1cccc(Nc2sc(C(=O)c3ccc(F)cc3)c(N)c2C(=O)NCc2ccc(Cl)cc2)c1 | -6%
CCN(C(=O)c1cc2c(=O)oc3ccc(C)cc3c2s1)c1cc(OC)ccc1OC | 1%
COc1ccc(C(=O)N2CCC(N3C(=O)C(O)C34CCCCC4)CC2)cc1F (centres undefined) | -5%
COc1ccc(NC(=O)c2ccc3c(c2)N(Cc2cccc(Cl)c2)C(=O)c2ccccc2S3=O)cc1Cl (centres undefined) | 3.2µM*
CCc1ccccc1S(=O)(=O)N1C[C@@H](F)C[C@H]1C(=O)N1CCCCC1 | i
Cc1ccccc1OCC1CN(CC(C)C)C(=O)c2c(ccnc2-c2ccc(OCC(=O)O)cc2)O1 (centres undefined) | 20%
COc1cc2c(cc1OC)C(COc1ccc3c(C)cc(=O)oc3c1)N(C(=O)CC(C)C)CC2 (centres undefined) | 11µM*
O=C1CC(c2ccccc2)N(C(=O)C2CC2)CCCN(C(=O)COc2ccccc2)CCN1 (centres undefined) | i
CCCC(=O)N1CCC2(CC1)C(=O)N(CC)c1ccccc12 | 54%
Cc1cc(C(=O)N2CCN(c3cccc(Cl)c3)CC2)c2c(C)nn(-c3ccccc3Cl)c2n1 | 11µM*
CS(=O)(=O)N1CCC(C2CCN(Cc3cccs3)C2)CC1 (centres undefined) | 13µM*
Cc1cccc(C(=O)NC2CCN(c3cc(-c4ccc(F)cc4)[nH]n3)C2)c1 (centres undefined) | 10µM*
COc1ccc(CN2CCc3nc(N4CCOCC4)[nH]c(=O)c3CC2)c(OC)c1OC | i[5.79 µM]
N#CCCN1CCN(C(=O)CCc2cc3ccccc3[nH]c2=O)CC1 | -24%
O=c1c2ccccc2nc(/C=C/c2cccc3ccccc23)n1-c1ccccc1Cl | -4%
CCCc1ccc(C2Sc3ccccc3NC3=C2C(=O)c2ccccc23)cc1 (centres undefined) | 3.2µM*
COc1ccc(C(=O)N[C@@H]2CN(S(C)(=O)=O)C[C@H]2CN(C)C)c(C)c1 | i
